Experimental data as given in PubChem BioAssay (NCATS).
Several values for one entry are separate records, joined by “and”; a condition that tells them apart may be missing. Equal values may be shown once. Inconclusive results are not listed. Activity calls are given as the source filed them. Unless noted, calls come from the whole dose curve.

Experiments:
[1] = target: Peroxisome proliferator-activated receptor gamma (Homo sapiens) (UniProt P37231); test: qHTS assay for small molecule agonists of peroxisome proliferator-activated receptor gamma signaling (AID 588536; active = well fitted curve in the direction sought with a large enough effect in the signal ratio, with a control signal flat, not every such curve was filed as active; the % refers to the signal ratio;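 note: 0% = DMSO basal wells and 100% = rosiglitazone at 2 µM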)
How it was run: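 PPAR-gamma-UAS-bla HEK293 cells in medium with 1% charcoal/dextran-treated FBS were exposed to compounds for 16 h at 37 C. Beta-lactamase activity was read with CCF4 substrate (405 nm excitation, 460/530 nm emission).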

[2] = target: Peroxisome proliferator-activated receptor gamma (Homo sapiens) (UniProt P37231); test: qHTS assay for small molecule antagonists of peroxisome proliferator-activated receptor gamma signaling (AID 588537; active = well fitted inhibition curve with a large enough effect in the signal ratio, with a control signal flat, not every such curve was filed as active; the % refers to the signal ratio;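 note: reporter cells co-stimulated with 50 nM rosiglitazone agonist during compound treatment; % of control where 0% means no effect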)
How it was run: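 Inhibitors of agonist-stimulated UAS-bla reporter activity were sought in HEK293 cells; rosiglitazone (50 nM) defined full signal and DMSO baseline. Curves fitted to Hill model gave IC50 and efficacy.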

[3] = target: Vitamin D3 receptor (Homo sapiens) (UniProt P11473); test: qHTS assay for small molecule antagonists of vitamin D receptor signaling (AID 588541);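 note: receptor activated by calcitriol during compound treatment; series mostly up to about 77 µM; % is set by controls: 0 for no effect and ±100 for the full control effect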
How it was run: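 Antagonist-mode beta-lactamase reporter assay: HEK293T VDR-UAS-bla cells were exposed to titrated compound alongside 1-alpha,25-dihydroxyvitamin D3 at 3 nM final for 16 h. Values were normalized to the 50 nM agonist control and DMSO basal, with IC50 and efficacy from Hill equation fits.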

[4] = target: Vitamin D3 receptor (Homo sapiens) (UniProt P11473); test: qHTS assay for small molecule agonists of vitamin D receptor signaling (AID 588543);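 note: 0% = DMSO basal and 100% = reference agonist control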
How it was run: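 β-lactamase reporter, VDR-UAS-bla HEK293T, agonist mode. Cells plated 5 h at 37 °C, compound titration 16 h at 37 °C, CCF4 dye 2 h RT, ratio 460/530 nm. Hill fit → EC50, efficacy vs 50 nM 1α,25-(OH)2D3.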

[5] = qHTS assay for small molecule agonists of retinoid X receptor alpha signaling (AID 588544); settings: HEK293T RXRa-UAS-bla, beta-lactamase reporter, 18 h; 530 nm emission;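 for activation: 0% = DMSO basal wells and 100% = reference agonist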
[6] = target: Retinoic acid receptor RXR-alpha (Homo sapiens) (UniProt P19793); test: as above
[7] = target: Thyroid hormone receptor beta (Homo sapiens) (UniProt P10828); test: qHTS assay for small molecule agonists of thyroid hormone receptor beta signaling (AID 588545);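 note: 0% = DMSO only and 100% = 10 nM T3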
How it was run: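 TR-UAS-bla GripTite HEK 293 cells (2500/well, medium with 2% charcoal/dextran FBS) were treated in agonist mode for 18 h at 37 C, titrated. Beta-lactamase was read by CCF4 ratio after 2 h; normalized to 10 nM T3 (100%) and DMSO, Hill-fitted for EC50 and efficacy.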

[8] = qHTS assay for small molecule antagonists of retinoid X receptor alpha signaling (AID 588546; active = well fitted inhibition curve with a large enough effect in the signal ratio, with a control signal flat, not every such curve was filed as active; the % refers to the signal ratio;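 note: cells stimulated with 9-cis-retinoic acid as agonist; % is set by controls: 0 for no effect and ±100 for the full control effect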); settings: HEK293T RXRa-UAS-bla, beta-lactamase ratio, antagonist mode; measured here: W530 green channel, cytotoxicity proxy
How it was run: (§1)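 Beta-lactamase reporter inhibition, read as CCF4 fluorescence ratio (ex 405, em 460/530 nm) after 2 h at RT. HEK293T UAS-bla cells, 2500/well, were stimulated with 9-cis-RA at 500 or 100 nM final alongside test compound for 18 h at 37 C.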

[9] = target: Retinoic acid receptor RXR-alpha (Homo sapiens) (UniProt P19793); test: as above; settings: HEK293T RXRa-UAS-bla, beta-lactamase ratio, antagonist mode
How it was run: as §1

[10] = target: Voltage-gated inwardly rectifying potassium channel KCNH2 (Homo sapiens) (UniProt Q12809); test: qHTS Assay for Small Molecule Inhibitors of the Human hERG Channel Activity (AID 588834; active = well fitted curve in the direction sought with a large enough effect; an effect the other way counts as inactive or inconclusive;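 note: top concentration of the series differs between compounds; % is set by controls: 0 for no effect and ±100 for the full control effect; lower thallium flux fluorescence means stronger hERG block; nearly all actives have a fitted effect of over 50% in size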)
How it was run: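 Concentration-response qHTS measuring drop in thallium-sensitive dye signal. U2OS cells carrying BacMam hERG; compound exposure ~10 min, then stimulation buffer and 2 min read at 1 sec intervals.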

[11] = qHTS assay for small molecule agonists of the antioxidant response element (ARE) signaling pathway (AID 651741; active = well fitted activation curve with a large enough effect in the signal ratio; the % refers to the signal ratio; note: % of control where 0% means no effect)
How it was run: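 Seeding 2,000 ARE-bla HepG2 cells per well preceded a 5 h incubation at 37 C/5% CO2 and a 16 h compound exposure at 37 C. Beta-lactamase reporter activity was then quantified by fluorescence after 2 h with LiveBLAzer B/G FRET substrate.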

[12] = qHTS assay for small molecule activators of the p53 signaling pathway (AID 651743; active = well fitted activation curve with a large enough effect in the signal ratio, not every such curve was filed as active; the % refers to the signal ratio; note: series mostly up to about 92 µM; % of control where 0% means no effect); settings: HCT-116 p53RE-bla, beta-lactamase FRET ratio, 16 h; activation: stronger effect = higher value
How it was run: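 Screen for p53 pathway agonists uses stably transfected p53RE-bla HCT-116 cells, 4,000 per well, treated 16 h at 37 C with compounds in DMSO.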

[13] = qHTS assay for small molecule activators of the nuclear factor-kappa B (NF-kB) signaling pathway (AID 651749; active = well fitted activation curve with a large enough effect in the signal ratio; the % refers to the signal ratio; note: series mostly up to about 77 µM; % of control where 0% means no effect); settings: NF-kB-bla ME-180 cells, beta-lactamase FRET ratio, 16 h; stronger effect = higher value
How it was run: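 Stably transfected ME-180 line; NF-kB response element upstream of beta-lactamase. Treatment: compound or DMSO, 16 hr. Detection: fluorescent FRET substrate.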

[14] = qHTS assay for small molecule disruptors of the mitochondrial membrane potential - 1 hr assay (AID 651754); note: % is set by controls: 0 for no effect and ±100 for the full control effect; nearly all actives have a fitted effect of over 35% in size
How it was run: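 HepG2 cells, attached overnight at 37C, were exposed to compound or DMSO vehicle for 1 hr at 37C, 5% CO2, then stained with Mito-MPS dye for 30 min. Red aggregate versus green monomer fluorescence reports membrane potential.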

[15] = qHTS assay for small molecule disruptors of the mitochondrial membrane potential - 5 hr assay (AID 651755); note: % is set by controls: 0 for no effect and ±100 for the full control effect; nearly all actives have a fitted effect of over 40% in size
How it was run: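 HepG2, 2,000 cells/well, overnight attach; cpd or DMSO 5 hr, 37C/5% CO2; Mito-MPS 30 min 37C; fluor 490/535 + 540/590 nm.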

[16] = target: Tumor necrosis factor (Homo sapiens) (UniProt P01375); test: qHTS assay to identify small molecules that stimulate Tumor Necrosis Factor-alpha (TNF-alpha) secretion (AID 651757; active = well fitted curve in the direction sought with a large enough effect in the signal ratio; the % refers to the signal ratio; note: 0% is about no effect)
How it was run: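 THP-1 cells were exposed to compounds for 17 hrs at 37 C, after which secreted TNF-alpha was measured by homogeneous HTRF (TR-FRET) using cryptate- and XL665-labeled anti-TNF-alpha antibodies, read after 3 hr at room temperature.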

[17] = qHTS assay to identify small molecules that stimulate interleukin-8 (IL-8) secretion (AID 651758; active = well fitted activation curve with a large enough effect in the signal ratio; the % refers to the signal ratio; note: 0% is about no effect)
How it was run: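 Secreted IL-8 measured by TR-FRET sandwich (cryptate and XL665 antibodies) from THP-1 cells exposed to compound overnight (16 hrs, 37 C).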

[18] = qHTS assay for environmental chemicals that activate the Aryl hydrocarbon Receptor (AhR) signaling pathway (AID 651777; active = well fitted curve in the direction sought with a large enough effect; an effect the other way counts as inactive or inconclusive; note: % of control where 0% means no effect; nearly all actives have a fitted effect of over 15% in size); settings: 1A2-DRE human hepatoma cells, luciferase, 24 h; activation: stronger effect = higher value
How it was run: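 Human hepatoma 1A2-DRE cells, stably carrying a dioxin response element and CYP1A2 promoter driving luciferase, were exposed to compounds for 24 hr at 37 C and 5% CO2. Luciferase signal was then read after 30 min One-Glo at room temperature.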

[19] = target: Peroxisome proliferator-activated receptor alpha (Homo sapiens) (UniProt Q07869); test: qHTS assay for small molecule agonists of the peroxisome proliferator-activated receptor alpha (PPARalpha) signaling pathway (AID 651778; active = well fitted curve in the direction sought with a large enough effect; an effect the other way counts as inactive or inconclusive; note: % of control where 0% means no effect); settings: PathHunter PPARalpha complementation, chemiluminescence, 6 h; max response: stronger effect = higher value
How it was run: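 Chemiluminescence from complemented enzyme reported PPARalpha activation in cells after 6 hr of compound treatment at 37 C. The detection reagent was incubated for 60 min at room temperature, and compounds were scored as agonists.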

[20] = qHTS assay for small molecule agonists of the antioxidant response element (ARE) signaling pathway measured by Nrf2-dependant transcriptional activity (AID 720636; active = well fitted curve in the direction sought with a large enough effect in the repeat runs; an effect the other way counts as inactive or inconclusive; note: % of control where 0% means no effect)
How it was run: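 ARE-luc HepG2 cells carrying an Nrf2-responsive luciferase reporter were plated in medium with 1% dialyzed FBS, left 6 hr at 37 C to attach, then exposed to compound for 16 hr. Luciferase luminescence was read after ONE-Glo addition.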

[21] = qHTS assay for small molecule antagonists of the retinoid-related orphan receptor gamma (ROR-gamma) signaling pathway - cell viability counter screen (AID 720652; active = well fitted curve in the direction sought with a large enough effect in the repeat runs; an effect the other way counts as inactive or inconclusive;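 note: CHO reporter cells with doxycycline-induced ROR-gamma expression; series mostly up to about 92 µM; compound exposure lasted 16 hr before ATP read; % is set by controls: 0 for no effect and ±100 for the full control effect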)
How it was run: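 Counter screen in CHO cells carrying TET-inducible ROR-gamma and an ROR response element-luciferase reporter; cells plated 5 hr, compound pinned, doxycycline added, then 16 hr at 37 C. Viability read as intracellular ATP by CellTiter-Glo luminescence.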

[22] = qHTS assay for small molecule agonists of the antioxidant response element (ARE) signaling pathway measured by Nrf2-dependant transcriptional activity - cell viability counter screen (AID 720653; active = well fitted curve in the direction sought with a large enough effect in the repeat runs; an effect the other way counts as inactive or inconclusive; note: % is set by controls: 0 for no effect and ±100 for the full control effect); settings: ARE-bla HepG2 viability, CellTiter-Glo ATP luminescence, 16 h; max response: stronger effect = lower value
How it was run: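 Cytotoxicity counter screen: intracellular ATP quantified by CellTiter-Glo luminescence in the same ARE-bla HepG2 plates, after 16 h compound exposure and a 2 h beta-lactamase substrate step.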

[23] = qHTS assay for cell viability of HEK293 cells (AID 743288; active = well fitted curve in the direction sought with a large enough effect; an effect the other way counts as inactive or inconclusive; note: % is set by controls: 0 for no effect and ±100 for the full control effect; nearly all actives have a fitted effect of over 50% in size); settings: ATP luminescence (CellTiter-Glo), 18 h; max response: stronger effect = lower value
How it was run: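 Environmental chemicals tested in qHTS format against parental HEK293 cells; 18 h treatment, 37 C; read-out ATP luminescence (CellTiter-Glo), 30 min RT development.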

[24] = qHTS assay for cell viability of the p53RE-bla HCT-116 cell line (AID 743292; active = well fitted curve in the direction sought with a large enough effect; an effect the other way counts as inactive or inconclusive; note: % is set by controls: 0 for no effect and ±100 for the full control effect; nearly all actives have a fitted effect of over 55% in size)
How it was run: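 CellSensor p53RE-bla HCT-116 cells, 4,000/well, preincubated 5 h at 37 C, then exposed to compounds in DMSO for 16 h at 37 C. Viability read as CellTiter-Glo luminescence (intracellular ATP) after 30 min at room temperature.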

[25] = target: Nuclear receptor subfamily 1 group I member 2 (Rattus norvegicus) (UniProt Q9R1A7); test: qHTS assay for small molecule activators of the rat pregnane X receptor (rPXR) signaling pathway (AID 651751; call rule not given here; note: 0% is about no effect); settings: rPXR reporter cells, luciferase (One-Glo), 24 h
[26] = qHTS assay for small molecule activators of the human pregnane X receptor (PXR) signaling pathway (AID 720659; call rule not given here; note: 0% is about no effect)

Sequence of Vitamin D3 receptor (Homo sapiens) (P11473 whole entry, looked up): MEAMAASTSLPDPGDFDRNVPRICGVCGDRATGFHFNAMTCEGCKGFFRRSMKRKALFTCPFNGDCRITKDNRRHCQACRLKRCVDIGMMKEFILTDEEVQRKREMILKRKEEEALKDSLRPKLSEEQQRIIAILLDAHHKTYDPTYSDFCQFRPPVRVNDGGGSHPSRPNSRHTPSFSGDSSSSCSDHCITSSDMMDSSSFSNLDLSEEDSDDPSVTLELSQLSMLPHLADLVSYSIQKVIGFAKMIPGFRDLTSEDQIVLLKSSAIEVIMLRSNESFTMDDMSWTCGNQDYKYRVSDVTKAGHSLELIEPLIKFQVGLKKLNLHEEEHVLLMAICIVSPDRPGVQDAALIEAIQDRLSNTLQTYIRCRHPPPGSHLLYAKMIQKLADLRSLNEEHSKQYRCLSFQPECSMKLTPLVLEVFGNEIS
Sequence of Retinoic acid receptor RXR-alpha (Homo sapiens) (P19793 whole entry, looked up): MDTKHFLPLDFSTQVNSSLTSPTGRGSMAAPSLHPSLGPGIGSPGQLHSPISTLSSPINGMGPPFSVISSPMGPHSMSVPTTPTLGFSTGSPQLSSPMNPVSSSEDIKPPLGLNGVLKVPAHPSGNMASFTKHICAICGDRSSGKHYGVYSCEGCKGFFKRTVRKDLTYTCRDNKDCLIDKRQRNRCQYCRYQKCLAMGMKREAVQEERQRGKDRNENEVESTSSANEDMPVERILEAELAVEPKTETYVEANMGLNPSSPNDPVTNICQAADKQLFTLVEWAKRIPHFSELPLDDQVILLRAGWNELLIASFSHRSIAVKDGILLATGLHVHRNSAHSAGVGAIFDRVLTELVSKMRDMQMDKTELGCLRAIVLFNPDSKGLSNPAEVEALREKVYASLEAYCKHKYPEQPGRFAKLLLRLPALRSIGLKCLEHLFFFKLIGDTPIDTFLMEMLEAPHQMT
Sequence of Peroxisome proliferator-activated receptor gamma (Homo sapiens) (P37231 whole entry, looked up): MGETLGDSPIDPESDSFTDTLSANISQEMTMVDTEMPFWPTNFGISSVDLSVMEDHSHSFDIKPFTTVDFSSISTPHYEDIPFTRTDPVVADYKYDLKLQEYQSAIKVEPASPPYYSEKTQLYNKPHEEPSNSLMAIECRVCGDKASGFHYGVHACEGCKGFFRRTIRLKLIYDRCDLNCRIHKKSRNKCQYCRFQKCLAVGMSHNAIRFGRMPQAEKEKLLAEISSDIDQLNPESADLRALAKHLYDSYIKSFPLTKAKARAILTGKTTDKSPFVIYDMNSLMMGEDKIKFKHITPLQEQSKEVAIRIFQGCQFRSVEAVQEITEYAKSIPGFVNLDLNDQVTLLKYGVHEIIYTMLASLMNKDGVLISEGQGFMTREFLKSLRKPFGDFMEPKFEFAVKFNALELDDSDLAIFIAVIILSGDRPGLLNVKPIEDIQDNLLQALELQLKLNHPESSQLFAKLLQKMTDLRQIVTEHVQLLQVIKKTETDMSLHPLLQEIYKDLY
Sequence of Peroxisome proliferator-activated receptor alpha (Homo sapiens) (Q07869 whole entry, looked up): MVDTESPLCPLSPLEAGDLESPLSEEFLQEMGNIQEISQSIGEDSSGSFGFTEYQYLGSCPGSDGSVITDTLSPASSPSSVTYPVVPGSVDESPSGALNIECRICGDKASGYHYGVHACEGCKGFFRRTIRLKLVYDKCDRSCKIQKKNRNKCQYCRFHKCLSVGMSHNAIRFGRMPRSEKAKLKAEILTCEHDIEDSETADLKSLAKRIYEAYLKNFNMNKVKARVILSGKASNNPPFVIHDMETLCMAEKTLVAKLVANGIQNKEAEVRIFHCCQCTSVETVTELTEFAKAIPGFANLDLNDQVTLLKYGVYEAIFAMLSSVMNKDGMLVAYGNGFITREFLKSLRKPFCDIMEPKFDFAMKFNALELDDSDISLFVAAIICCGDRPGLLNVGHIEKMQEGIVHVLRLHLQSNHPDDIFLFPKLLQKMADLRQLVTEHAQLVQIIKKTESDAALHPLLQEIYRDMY
Sequence of Thyroid hormone receptor beta (Homo sapiens) (P10828 whole entry, looked up): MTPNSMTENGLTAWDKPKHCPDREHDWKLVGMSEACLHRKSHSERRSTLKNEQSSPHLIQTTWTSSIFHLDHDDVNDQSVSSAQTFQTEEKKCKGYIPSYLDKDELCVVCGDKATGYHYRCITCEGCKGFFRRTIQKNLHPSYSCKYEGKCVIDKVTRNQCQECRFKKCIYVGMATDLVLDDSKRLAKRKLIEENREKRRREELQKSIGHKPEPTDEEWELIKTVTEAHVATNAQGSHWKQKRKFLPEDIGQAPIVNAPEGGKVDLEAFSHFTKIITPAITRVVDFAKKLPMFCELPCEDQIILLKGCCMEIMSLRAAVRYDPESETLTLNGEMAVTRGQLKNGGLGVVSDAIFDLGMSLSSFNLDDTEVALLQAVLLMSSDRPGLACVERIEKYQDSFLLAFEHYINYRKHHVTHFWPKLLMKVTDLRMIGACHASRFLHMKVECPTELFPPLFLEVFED
Sequence of Nuclear receptor subfamily 1 group I member 2 (Rattus norvegicus) (Q9R1A7 whole entry, looked up): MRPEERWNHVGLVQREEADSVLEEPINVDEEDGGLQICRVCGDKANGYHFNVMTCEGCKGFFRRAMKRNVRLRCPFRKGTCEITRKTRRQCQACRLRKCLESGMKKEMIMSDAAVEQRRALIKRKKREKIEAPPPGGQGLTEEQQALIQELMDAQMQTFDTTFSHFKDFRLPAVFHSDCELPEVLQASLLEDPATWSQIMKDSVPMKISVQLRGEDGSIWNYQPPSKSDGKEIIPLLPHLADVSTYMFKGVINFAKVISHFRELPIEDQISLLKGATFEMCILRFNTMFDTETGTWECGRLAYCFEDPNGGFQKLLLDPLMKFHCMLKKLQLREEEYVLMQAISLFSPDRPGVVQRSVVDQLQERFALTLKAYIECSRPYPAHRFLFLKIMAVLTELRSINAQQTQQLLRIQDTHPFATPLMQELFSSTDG
Sequence of Voltage-gated inwardly rectifying potassium channel KCNH2 (Homo sapiens) (Q12809 whole entry, looked up): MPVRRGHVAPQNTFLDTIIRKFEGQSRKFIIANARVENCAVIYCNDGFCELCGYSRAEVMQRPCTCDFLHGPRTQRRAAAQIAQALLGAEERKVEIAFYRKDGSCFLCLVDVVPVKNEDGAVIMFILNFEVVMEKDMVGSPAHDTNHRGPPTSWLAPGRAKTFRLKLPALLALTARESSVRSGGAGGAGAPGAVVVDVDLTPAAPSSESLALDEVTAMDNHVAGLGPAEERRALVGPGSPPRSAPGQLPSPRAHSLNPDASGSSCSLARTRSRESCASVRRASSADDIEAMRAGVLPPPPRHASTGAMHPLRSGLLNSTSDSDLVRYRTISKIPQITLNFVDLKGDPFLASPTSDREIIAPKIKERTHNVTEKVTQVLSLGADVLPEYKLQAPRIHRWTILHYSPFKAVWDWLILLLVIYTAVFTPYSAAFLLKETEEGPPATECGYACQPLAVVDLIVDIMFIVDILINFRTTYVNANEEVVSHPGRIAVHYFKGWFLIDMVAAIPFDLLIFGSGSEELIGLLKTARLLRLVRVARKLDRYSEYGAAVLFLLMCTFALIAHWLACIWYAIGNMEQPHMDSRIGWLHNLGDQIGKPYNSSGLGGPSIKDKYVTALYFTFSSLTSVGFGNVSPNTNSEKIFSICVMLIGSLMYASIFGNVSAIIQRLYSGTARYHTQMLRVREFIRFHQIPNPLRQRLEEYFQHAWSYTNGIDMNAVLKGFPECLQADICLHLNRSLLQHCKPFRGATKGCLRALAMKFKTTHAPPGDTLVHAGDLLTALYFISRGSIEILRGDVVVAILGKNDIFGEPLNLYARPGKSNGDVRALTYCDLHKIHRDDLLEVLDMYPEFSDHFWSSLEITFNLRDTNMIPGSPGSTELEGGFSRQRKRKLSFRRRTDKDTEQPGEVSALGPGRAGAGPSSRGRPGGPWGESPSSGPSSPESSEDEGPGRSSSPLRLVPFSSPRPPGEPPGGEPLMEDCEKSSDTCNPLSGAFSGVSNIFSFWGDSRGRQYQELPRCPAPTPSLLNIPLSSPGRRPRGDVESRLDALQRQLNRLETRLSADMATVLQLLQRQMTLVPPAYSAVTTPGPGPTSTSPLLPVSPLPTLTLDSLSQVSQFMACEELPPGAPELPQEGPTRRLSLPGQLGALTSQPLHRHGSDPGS
Sequence of Tumor necrosis factor (Homo sapiens) (P01375 whole entry, looked up): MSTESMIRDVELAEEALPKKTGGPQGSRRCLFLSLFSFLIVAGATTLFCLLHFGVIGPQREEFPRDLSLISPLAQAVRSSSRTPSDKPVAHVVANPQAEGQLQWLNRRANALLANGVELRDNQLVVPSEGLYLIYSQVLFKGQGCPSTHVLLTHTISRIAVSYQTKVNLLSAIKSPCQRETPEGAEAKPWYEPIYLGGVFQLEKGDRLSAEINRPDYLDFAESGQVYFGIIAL

CC(CCC(=O)O)(c1ccc(O)cc1)c1ccc(O)cc1
inactive: outcome [1] | Potency [2] | Potency [3] | Potency [4] | Potency [6] | Potency [7] | max response [9] 11.2% and 0.834% | Potency [10] | Potency [11] | activation [12] -5.03% and -5.24% | activation [13] 0.0681% and 0.181% | Potency [14] | Potency [15] | Potency [16] | Potency [17] | activation [18] 2.27% and -1.21% | max response [19] -9.77% and -1.13% | Potency [20] | Potency [21] | max response [22] -5.33% and -3.83% | max response [23] -3.82% and -8.09% | Potency [24] | max response [25] -1.81% and -3.54% | outcome [26]
0.685% and -9.17%: max response [8]
-8.9% and -10.2%: max response [5]
